PubChem BioAssay AID463173 (ICCB-Longwood Screening Facility, Harvard Medical School, 2010)
Hit rate of the full screen: of about 52,000 compounds, about 4,300 (8.3%) were called active. Rule as the data show it: active = survival mostly below about 52% (no sharp cut-off); inactive = mostly above about 56%. The list comes from a sample in which actives are over-represented; it also holds similar structures and randomly drawn compounds.

What follows are compounds tested on DeltatarO mutant (assay: growth inhibition of S. aureus wild type versus tarO mutant, primary screen, teichoic acid synthesis inhibitors, RN4220, OD600 (AID 463173)). Details: OD600, 18 h, active compounds read low, screened at 18.75 µg/mL (by protocol).

SMILES | survival
CCCCCCNC(=O)CCc1c(C)nc2nc(-c3cc(OC)cc(OC)c3)nn2c1C | 57% (inactive)
O=C(Nc1cccc(C(F)(F)F)c1)Nc1cccs1 | -3% (active)
CCN(C(=O)c1cn(-c2ccc(OC)cc2)c(=O)c2ccccc12)c1cccc(Cl)c1 | 103% (inactive)
COc1cc(CNCCSc2nnnn2C)ccc1OCc1ccccc1C | 56% (inactive)
COc1ccc(-n2c(SCC(=O)Nc3cc(C)cc(C)c3)nc3c(oc4ccccc43)c2=O)cc1 | 70% (inactive)
O=C(Nc1ccccc1)c1ccc2c(O)c(S(=O)(=O)c3ccc(Cl)cc3)c(=O)[nH]c2c1 | 74% (inactive)
CCN1C(=O)C2(c3ccccc31)c1c(oc3ccc(C)cc3c1=O)C(=O)N2CCCOC(C)C (centres undefined) | 49% (inactive)
Cc1ccc2nc(-c3ccc(Cl)c(NC(=O)c4ccc(Br)o4)c3)oc2c1 | 48% (inactive)
Cc1ccn2c(Nc3ccc4c(c3)OCO4)c(-c3ccc(C)o3)nc2c1 | 81% (inactive)
O=C(CSc1nc(-c2cccs2)nc2cc(=O)[nH]n12)Nc1ccccc1F | 47% (active)
COc1cccc(NC(=O)CCN2C(=O)c3ccccc3Sc3ncccc32)c1 | 102% (inactive)
COc1ccc(OC)c(CCNC(=O)C2=C(C)C(=O)OC23CCC(C)CC3)c1 (centres undefined) | 86% (inactive)
COc1ccc(N(CC(=O)N2CCc3ccccc3C2)S(=O)(=O)c2ccccc2)cc1 | 58% (inactive)
NC(=O)CN1C(=O)C(O)(CC(=O)/C=C\c2ccccc2)c2ccccc21 (centres undefined) | 96% (inactive)
Fc1ccc(-c2cn3cc(Cc4ccc(Cl)cc4)sc3n2)cc1 | 55% (inactive)
CCCCc1cc(O)c(CCCC)c(O)c1 | 12% (active)
Cc1nn2c(=O)cc(COc3ccc(/C=C(\C#N)C(=O)Nc4ccccc4)cc3Cl)nc2s1 | 49% (active)
CC(=O)Nc1ccc(NC2OC(=O)c3ccccc32)cc1 (centres undefined) | 50% (inactive)
CN(c1ccccc1)S(=O)(=O)c1nnc(NC(=O)c2ccco2)s1 | 47% (inactive)
COc1ccc(NC(=O)c2cc3c(=O)n(Cc4ccco4)ccc3nc2C)c(OC)c1 | 81% (inactive)

SMILES | survival
CCc1ccc(NC(=O)C2CCCN2S(=O)(=O)c2ccc3nc(-c4ccccc4)[nH]c3c2)cc1 (centres undefined) | 82% (inactive)
CCOc1ccccc1NC(=O)N1c2ccccc2Sc2ccccc21 | 55% (inactive)
COc1ccc(C2CC(=O)Nc3c2c(=O)[nH]c2nc4ccccc4n32)cc1OC (centres undefined) | 133% (inactive)
CCN(c1ccccc1)S(=O)(=O)c1ccc(NC(=O)c2nc(SC)ncc2Cl)cc1 | 55% (inactive)
Cc1cc(-c2ccccc2)n2nc(-c3ccccc3)cc2n1 | -3% (active)
Cn1c(=O)c2c(-c3ccccc3)n3c(c2n(C)c1=O)C(c1ccccc1[N+](=O)[O-])Nc1ccccc1-3 (centres undefined) | 79% (inactive)
Cc1cccc(NC(=O)Cn2c(=O)n(CCc3ccccc3)c(=O)c3sc4ccccc4c32)c1 | 105% (inactive)
CCOC(=O)c1cc(S(=O)(=O)Nc2ccccc2OCC)[nH]n1 | 72% (inactive)
Cc1cc(C(=O)N2CCN(c3ccccc3)CC2)c2c(C)nn(-c3cccc(F)c3)c2n1 | 91% (inactive)
COc1ccc(CC(=O)Nc2nc3c(s2)CC(C)CC3)cc1 (centres undefined) | 75% (inactive)
CC(=O)Nc1c(C)nn(-c2ccccc2)c1N1CCC(C(=O)NCc2cccc(Cl)c2)CC1 | 84% (inactive)
N#C/C(=C/c1ccc(N2CCCCC2)o1)C(=O)NCCc1c[nH]c2ccccc12 | 76% (inactive)
Cc1cc(Br)ccc1NC(=O)C1(S(=O)(=O)c2ccc(Cl)cc2)CC1 | 62% (inactive)
CN(C)C(=O)c1c(N)no[n+]1[O-] | 56% (active)
CC(C)c1ccc(NC(=O)N2c3ccccc3Sc3ccccc32)cc1 | 6% (active)
CCCOc1ccc(C(=O)Nc2cc(-c3nc4cc(C)cc(C)c4o3)ccc2C)cc1 | 85% (inactive)
CC1CCN(c2cc3c(cc2F)c(=O)c(S(=O)(=O)c2cccc(Cl)c2)cn3Cc2ccccc2)CC1 | 80% (inactive)
O=C1Nc2ccccc2Oc2cc(Oc3cccc(Cl)c3)ccc21 | 46% (inactive)
CCC(=O)Nc1ccccc1-c1nc2ccccc2n(CC(=O)c2ccc(C)cc2)c1=O | 50% (inactive)
COc1ccc(NC(=O)NC(C)c2c(-n3cccc3)sc(C)c2C)cc1OC (centres undefined) | 58% (inactive)

SMILES | survival
O=C(Nc1cccc(-c2nc3ncccc3o2)c1)c1ccc(-c2cccc(Cl)c2Cl)o1 | 79% (inactive)
CC(NC(=O)C1CCN(C(=O)N2CCOc3ccc(Cl)cc32)CC1)c1ccccc1 (centres undefined) | 50% (inactive)
COc1ccc(C(C(=O)NCc2ccccc2)N(C(=O)Cn2nnc3ccccc32)c2ccc(F)cc2)cc1 (centres undefined) | 49% (inactive)
Cc1ccc2c(=O)cc(C(=O)Nc3c(C(=O)c4ccccc4)oc4ccccc34)oc2c1 | 76% (inactive)
O=C(Nc1cc2c(cc1C(=O)c1ccccc1Cl)OCCO2)c1ccccc1 | 113% (inactive)
CC(=O)Nc1ccc(NC(=O)C2CCN(S(=O)(=O)c3ccc4c(c3)CCCC(=O)N4)CC2)cc1 | 85% (inactive)
Cc1ccc(C(=O)COC(=O)c2cc(-c3ccccc3)nc3ccccc23)cc1C | 125% (inactive)
CCCN1C(C(=O)c2ccccc2)=C(OC(=O)COc2ccccc2)c2ccccc2S1(=O)=O | 49% (inactive)
Cn1c(C(=O)NCc2cccc(F)c2)cc2cc(S(=O)(=O)N3CCCCC3)ccc21 | 81% (inactive)
CCOC(=O)c1c(Nc2ccccc2)nnc(-c2ccccc2)c1-c1ccccc1 | 6% (active)
Cc1ccc(C(=O)Nc2ccc3oc(-c4ccccc4C)nc3c2)cc1 | 65% (inactive)
Cc1ccc(/C=C/c2onc(C)c2S(=O)(=O)N2CCC(C(=O)Nc3ccccc3C(F)(F)F)CC2)cc1 | 75% (inactive)
Cc1cccc(C(=O)Nc2ccccc2OCc2cc(=O)n3cc(C)ccc3n2)c1 | 60% (inactive)
CC(=O)c1ccc(NC(=O)CCn2nc(C)c(S(=O)(=O)N3CCC(C)CC3)c2C)cc1 | -5% (active)
CCOc1cc(-c2nc(-c3ccc(-c4ccccc4)nc3OCC)no2)cc(OCC)c1OCC | 53% (inactive)
COC(=O)c1ccc(Cn2nnc3c(=O)[nH]c(C4CCCN(S(=O)(=O)c5ccccc5)C4)nc32)cc1 (centres undefined) | 99% (inactive)
COc1ccc(NC(=O)CSc2nc(-c3ccc(OC)cc3)[nH]c2-c2ccc(OC)cc2)cc1 | 71% (inactive)
CCN(CC)CCCNC(=O)CSc1nc2nc(C)c(Cc3ccccc3C)c(C)n2n1 | 75% (inactive)
CC(=O)c1cccc(NC(=O)CCCSc2nc(-c3ccco3)cc(C(F)(F)F)n2)c1 | 31% (active)
